In PubChem BioAssay AID1159580 (chemical genetic matrix, 2015):
“And” between values parts separate entries of the source, which are not always exact repeats. Equal entries are not always repeated. The campaign covered roughly 5,500 compounds. About 2,000 (36%) were called active. Another 18% or so got no clear call; they are omitted. Rule as the data show it: active = normalized growth mostly below about 0.91 (no sharp cut-off); inconclusive = no clear call, values can overlap the other calls; inactive = mostly above about 0.92. This is one part of the list.

Assay: chemical genetic growth profiling, strain panel (AID 1159580);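 also: tested at 20 µM; growth read once vehicle control cultures reached saturation at 30 °C; 1 = growth at the plate median or of vehicle wells; lower values mean less growth of the strain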
Details: growth OD

Measured: normalized growth

CC1(C)C2(Cl)C(Cl)C(Cl)C(Cl)(C(Cl)Cl)C1(Cl)C2Cl (configuration not stated)
inactive: S. cerevisiae deletion strains, locus YAL013W, strain DEP1, stronger effect = lower value 0.98 | S. cerevisiae deletion strains, locus YBR021W, strain FUR4, stronger effect = lower value 0.985 | S. cerevisiae deletion strains, locus YBR229C, strain ROT2, stronger effect = lower value 0.985 | S. cerevisiae deletion strains, locus YCL029C, strain bik1, stronger effect = lower value 0.982 | S. cerevisiae deletion strains, locus YDL035C, strain GPR1, stronger effect = lower value 0.947 | S. cerevisiae deletion strains, locus YDL074C, strain BRE1, stronger effect = lower value 0.918 | S. cerevisiae deletion strains, locus YDL101C, strain DUN1, stronger effect = lower value 0.982 | S. cerevisiae deletion strains, locus YDL134C, strain PPH21, stronger effect = lower value 0.981 | S. cerevisiae deletion strains, locus YDL185W, strain tfp1, stronger effect = lower value 0.976 | S. cerevisiae deletion strains, locus YDL192W, strain arf1, stronger effect = lower value 0.98 | S. cerevisiae deletion strains, locus YDR101C, strain arx1, stronger effect = lower value 0.993 | S. cerevisiae deletion strains, locus YDR150W, strain NUM1, stronger effect = lower value 0.994 | S. cerevisiae deletion strains, locus YDR162C, strain NBP2, stronger effect = lower value 0.968 | S. cerevisiae deletion strains, locus YDR318W, strain mcm21, stronger effect = lower value 0.95 | S. cerevisiae deletion strains, locus YDR388W, stronger effect = lower value 0.964 | S. cerevisiae deletion strains, locus YDR502C, strain sam2, stronger effect = lower value 0.957 | S. cerevisiae deletion strains, locus YEL061C, strain CIN8, stronger effect = lower value 0.992 | S. cerevisiae deletion strains, locus YER110C, stronger effect = lower value 0.984 | S. cerevisiae deletion strains, locus YER155C, strain BEM2, stronger effect = lower value 1 | S. cerevisiae deletion strains, locus YER167W, strain BCK2, stronger effect = lower value 0.975 | S. cerevisiae deletion strains, locus YGL078C, strain dbp3, stronger effect = lower value 0.982 | S. cerevisiae deletion strains, locus YGL086W, strain mad1, stronger effect = lower value 0.962 | S. cerevisiae deletion strains, locus YGL248W, strain PDE1, stronger effect = lower value 0.979 | S. cerevisiae deletion strains, locus YGR078C, strain PAC10, stronger effect = lower value 0.94 | S. cerevisiae deletion strains, locus YGR135W, strain pre9, stronger effect = lower value 0.951 | S. cerevisiae deletion strains, locus YGR229C, strain SMI1, stronger effect = lower value 0.865 | S. cerevisiae deletion strains, locus YGR252W, strain gcn5, stronger effect = lower value 0.956 | S. cerevisiae deletion strains, locus YHR030C, strain SLT2, stronger effect = lower value 0.995 and 0.96 | S. cerevisiae deletion strains, locus YHR079C, strain IRE1 (second series), stronger effect = lower value 0.975 | S. cerevisiae deletion strains, locus YHR079C, strain IRE1, stronger effect = lower value 0.946 | S. cerevisiae deletion strains, locus YHR094C, strain hxt1, stronger effect = lower value 0.981 | S. cerevisiae deletion strains, locus YHR129C, strain ARP1, stronger effect = lower value 0.984 | S. cerevisiae deletion strains, locus YHR200W, strain rpn10, stronger effect = lower value 0.979 | S. cerevisiae deletion strains, locus YIL066C, strain RNR3, stronger effect = lower value 0.891 | S. cerevisiae deletion strains, locus YIL073C, strain SPO22, stronger effect = lower value 0.829 | S. cerevisiae deletion strains, locus YIL125W, strain kgd1, stronger effect = lower value 0.981 | S. cerevisiae deletion strains, locus YIR030C, strain dcg1, stronger effect = lower value 0.978 | S. cerevisiae deletion strains, locus YJL095W, strain BCK1, stronger effect = lower value 0.954 and 0.978 | S. cerevisiae deletion strains, locus YJL134W, strain LCB3, stronger effect = lower value 0.991 | S. cerevisiae deletion strains, locus YJL168C, strain set2, stronger effect = lower value 0.978 | S. cerevisiae deletion strains, locus YJL187C, strain SWE1 (second series), stronger effect = lower value 0.983 | S. cerevisiae deletion strains, locus YJR043C, strain POL32, stronger effect = lower value 1.01 | S. cerevisiae deletion strains, locus YJR066W, strain TOR1, stronger effect = lower value 0.935 | S. cerevisiae deletion strains, locus YJR075W, strain HOC1, stronger effect = lower value 0.954 | S. cerevisiae deletion strains, locus YKL009W, strain mrt4, stronger effect = lower value 0.971 | S. cerevisiae deletion strains, locus YKL068W, stronger effect = lower value 0.971 | S. cerevisiae deletion strains, locus YKL085W, strain MDH1 (second series), stronger effect = lower value 0.968 | S. cerevisiae deletion strains, locus YKL085W, strain MDH1, stronger effect = lower value 0.968 | S. cerevisiae deletion strains, locus YKL190W, strain CNB1, stronger effect = lower value 0.989 | S. cerevisiae deletion strains, locus YKR001C, strain vps1, stronger effect = lower value 0.932 | S. cerevisiae deletion strains, locus YLR039C, strain RIC1, stronger effect = lower value 0.79 | S. cerevisiae deletion strains, locus YLR058C, strain SHM2, stronger effect = lower value 0.978 | S. cerevisiae deletion strains, locus YLR102C, strain apc9, stronger effect = lower value 0.986 | S. cerevisiae deletion strains, locus YLR113W, strain HOG1, stronger effect = lower value 0.948 | S. cerevisiae deletion strains, locus YLR262C, strain YPT6, stronger effect = lower value 0.768 | S. cerevisiae deletion strains, locus YLR268W, strain sec22, stronger effect = lower value 0.956 | S. cerevisiae deletion strains, locus YLR330W, strain CHS5, stronger effect = lower value 0.992 | S. cerevisiae deletion strains, locus YLR342W, strain FKS1 (second series), stronger effect = lower value 0.893 | S. cerevisiae deletion strains, locus YLR371W, strain rom2, stronger effect = lower value 0.986 | S. cerevisiae deletion strains, locus YML016C, strain PPZ1, stronger effect = lower value 0.984 | S. cerevisiae deletion strains, locus YML032C, strain rad52, stronger effect = lower value 0.954 | S. cerevisiae deletion strains, locus YML124C, strain tub3, stronger effect = lower value 0.982 | S. cerevisiae deletion strains, locus YMR078C, strain ctf18, stronger effect = lower value 0.961 | S. cerevisiae deletion strains, locus YMR223W, strain ubp8, stronger effect = lower value 0.939 | S. cerevisiae deletion strains, locus YMR263W, strain SAP30, stronger effect = lower value 0.993 | S. cerevisiae deletion strains, locus YMR307W, strain GAS1, stronger effect = lower value 0.887 | S. cerevisiae deletion strains, locus YNL067W, strain RPL9B, stronger effect = lower value 0.987 | S. cerevisiae deletion strains, locus YNL128W, strain TEP1, stronger effect = lower value 0.993 | S. cerevisiae deletion strains, locus YNL153C, strain GIM3, stronger effect = lower value 0.986 | S. cerevisiae deletion strains, locus YNL183C, strain NPR1, stronger effect = lower value 0.943 | S. cerevisiae deletion strains, locus YNL233W, strain BNI4, stronger effect = lower value 0.989 | S. cerevisiae deletion strains, locus YNL250W, strain rad50, stronger effect = lower value 0.969 | S. cerevisiae deletion strains, locus YNL271C, strain bni1, stronger effect = lower value 0.97 | S. cerevisiae deletion strains, locus YNL298W, strain CLA4, stronger effect = lower value 0.971 | S. cerevisiae deletion strains, locus YNL322C, strain KRE1, stronger effect = lower value 0.994 | S. cerevisiae deletion strains, locus YNR052C, strain pop2, stronger effect = lower value 0.963 | S. cerevisiae deletion strains, locus YOL006C, strain TOP1, stronger effect = lower value 0.867 | S. cerevisiae deletion strains, locus YOL012C, strain htz1 0.99 | S. cerevisiae deletion strains, locus YOL147C, strain pex11, stronger effect = lower value 0.982 | S. cerevisiae deletion strains, locus YOR061W, strain CKA2, stronger effect = lower value 0.994 | S. cerevisiae deletion strains, locus YOR069W, strain VPS5, stronger effect = lower value 0.984 | S. cerevisiae deletion strains, locus YOR136W, strain idh2, stronger effect = lower value 0.966 | S. cerevisiae deletion strains, locus YOR144C, strain elg1, stronger effect = lower value 0.981 | S. cerevisiae deletion strains, locus YOR231W, strain MKK1, stronger effect = lower value 0.964 | S. cerevisiae deletion strains, locus YOR316C, strain cot1, stronger effect = lower value 0.977 | S. cerevisiae deletion strains, locus YPL055C, strain LGE1, stronger effect = lower value 0.96 | S. cerevisiae deletion strains, locus YPL241C, strain CIN2, stronger effect = lower value 0.993 | S. cerevisiae deletion strains, locus YPL256C, strain CLN2, stronger effect = lower value 0.9 | S. cerevisiae deletion strains, locus YPR119W, strain clb2, stronger effect = lower value 0.976 | S. cerevisiae deletion strains, locus YPR141C, strain kar3, stronger effect = lower value 0.957 | S. cerevisiae deletion strains, locus YPR167C, strain met16, stronger effect = lower value 0.974 | S. cerevisiae deletion strains, strain wtn01, stronger effect = lower value 0.966 | S. cerevisiae strains, strain wild type, stronger effect = lower value 0.986
active: S. cerevisiae deletion strains, locus YLR418C, strain cdc73, stronger effect = lower value 0.755 | S. cerevisiae deletion strains, locus YNL307C, strain MCK1, stronger effect = lower value 0.544 | S. cerevisiae deletion strains, locus YOR184W, strain ser1, stronger effect = lower value 0.809 | S. cerevisiae deletion strains, locus YPR163C, strain tif3, stronger effect = lower value 0.91
